Reference: ChEMBL document CHEMBL3988442, “University of Dundee, Small-Polar-MMV Screening Library” (2021)
Screen size: about 69,000 compounds; about 950 (1.4%) showed an effect of 50% or more. The sample holds strong results, similar compounds and a random draw of the others, so the mix is not that of the screen.

The compounds below were run on Mycobacterium tuberculosis (assay: Cornell M. t heat shock assay; further: in the data most compounds retested in dose-response had high values).
Format: functional, organism-based
Design: dose or concentration left out as unconfirmed

Compound | Percent Effect
CCO[C@@H]1CC[C@H]2[C@H]1OCCN2CC1CCOCC1.O=C(O)C(F)(F)F | -50.97%
CC(=O)N1CCN(Cc2ccncc2)CC2(CC(=O)N(C)C2)C1.O=C(O)C(F)(F)F.O=C(O)C(F)(F)F (stereo unspecified) | -4.515%
CC(C)(C)c1n[nH]cc1CNC1CCC(C(F)(F)F)CC1.Cl (stereo unspecified) | -43.27%
CCCc1cc(NCCn2cccn2)n2nccc2n1 | 70.39%
CCCc1cc(=O)[nH]c(-c2cccc(CN3CCCCCC3)c2)n1 | -11.64%
CN(C)[C@@H]1CN(C(=O)Cc2cccc(F)c2)[C@@H]2CCCO[C@H]12.O=C(O)C(F)(F)F | -1.237%
Cc1cnccc1CN1CC[C@@](C)(O)[C@H](Oc2cccc(F)c2)C1 | -11.46%
CC(C)n1nccc1NC(=O)CN1CCc2sccc2C1 | -0.741%
O=C(CCc1ccccc1)NCC1CCN(Cc2ccsc2)CC1 | -20.67%
CCn1nc(C)c(CN(Cc2ccccn2)Cc2ccccc2Cl)c1C | 58.2%
CC(=O)c1cc(CN2C[C@H]3CC[C@@H]2CN(S(=O)(=O)N(C)C)C3)cs1 | -20.68%
Cc1cc(N2CCOCC2)ccc1NC(C)c1nc(C(C)C)no1 (stereo unspecified) | 45.07%
O=C(O)C(F)(F)F.O=C(c1cscn1)N1CC[C@@H]2[C@@H]1CCN2C1CCOC1 (stereo partly specified) | 5.753%
CN(Cc1cccnc1)C1CC2(CCN(c3ccccn3)CC2)C1.O=C(O)C(F)(F)F.O=C(O)C(F)(F)F.O=C(O)C(F)(F)F | -2.81%
Cc1nc(CN2CCO[C@H]3[C@@H](OCc4cccnc4)CC[C@@H]32)cs1.O=C(O)C(F)(F)F.O=C(O)C(F)(F)F | -27.98%
CN(Cc1ccccc1)C(=O)CS(=O)(=O)Cc1ccc(Cl)c(Cl)c1 | 47.42%
CN(C)CC1CN(Cc2cccc(C#N)c2)Cc2nccn2C1.O=C(O)C(F)(F)F.O=C(O)C(F)(F)F (stereo unspecified) | -5.749%
CCc1c(C)nc2cc(C3CCN(Cc4ccncc4C)C3)nn2c1O (stereo unspecified) | -4.904%
COCC(=O)NC1CC2(CCN(CC3CC3)CC2)Oc2ccccc21.O=C(O)C(F)(F)F (stereo unspecified) | -26.45%
CCOC(=O)CNC(=O)c1cccnc1Oc1ccc(Cl)cc1 | -21.74%
c1ccc(-c2nc3c(c(NCCCn4cncn4)n2)CCNCC3)nc1 | 8.8%
Cc1cc(C(=O)Nc2cc(C3CC3)n[nH]2)c2c(C)nn(C)c2n1 | 28.31%
COc1ccc(CN2CC[C@H]3O[C@@H](C(=O)NCC4CC4)CC[C@H]32)cc1.O=C(O)C(F)(F)F | -25.68%

Compound | Percent Effect
Cc1nc2cc(=O)[nH]n2c(C)c1CC(=O)NC(C)C | -0.1861%
Cc1ccc(CN(CCCn2ccnc2)Cc2ccccc2O)s1.O=C(O)CC(O)(CC(=O)O)C(=O)O | 35.85%
Cn1cc(C(=O)N2CC[C@@H]3[C@@H]2CCN3Cc2cccc(F)c2)cn1.O=C(O)C(F)(F)F | 6.285%
CC(=O)N1N=C(c2ccccc2)OC1C(=O)N(C)CCc1ccccc1 (stereo unspecified) | 0.1011%
Cc1ccc(S(=O)(=O)N2CCN(CCCn3ccnc3)CC2)cc1 | 15.57%
c1coc(-c2nc(CNCCn3cccn3)cs2)c1 | -1.03%
CN(CCCc1cc(-c2ccc(F)cc2)n(C)n1)CC(N)=O | 51.67%
Cc1noc(C)c1CN1C[C@@H]2COC[C@@H](C(=O)N3CCCCO3)[C@@H]2C1.O=C(O)C(F)(F)F | -3.514%
CCN(CC)c1nc(Nc2cccc(C(=O)O)c2)nc2ccccc12 | -2.465%
Cc1noc(C)c1CCC(=O)N1CCN(CCn2cncn2)CC1 | 78.74%
COc1c(CNC2CCCOc3ccccc32)c(C)nn1C (stereo unspecified) | -2.184%
CCCn1ccnc1CNC(=O)C1COc2cc(OC)ccc2C1 (stereo unspecified) | 80.42%
COc1cccc2[nH]c(C(=O)N3CCNCC3C(N)=O)cc12.Cl (stereo unspecified) | -10.67%
CO[C@H]1C[C@@H]2CN(C(=O)c3n[nH]c4c3CCCC4)C[C@@H]2C1 | -12.29%
CC(C)c1nn(C)c(N(C)C)c1CNCc1cccc2cccnc12.Cl | 16.12%
Cc1cnn(CC2CCCCN2Cc2nccn2CC(F)(F)F)c1 (stereo unspecified) | 52.97%
Cc1cc(CNc2nccc(N)n2)c2[nH]c(C)c(C)c2c1 | 6.431%
CCN1CCC(N2CCC(C(=O)N(C)C)CC2)CC1.O=C(O)C(F)(F)F.O=C(O)C(F)(F)F | 2.155%
O=C1CCNc2ncc(-c3ccc(Cl)cc3)cc2CN1C1CC1 | 53.07%
Cc1nc(CN2C[C@@H]3CN(C(=O)C4CC4)C[C@@H]3C2=O)cs1.O=C(O)C(F)(F)F | -7.229%
Cc1noc(C)c1CN1CCO[C@H]2CN(Cc3ccc(F)cc3)C[C@H]21.O=C(O)C(F)(F)F.O=C(O)C(F)(F)F | -6.13%
CN(C)C(C(=O)N1CCCC1)c1ccccc1F (stereo unspecified) | 12.45%
Cn1cc(N2CCC3(CCN(Cc4nccs4)C3)C2=O)cn1.O=C(O)C(F)(F)F (stereo unspecified) | -0.6336%
